IDH1 R132H inh: blocks human mutant IDH1 R132H enzyme; O75874; IDH1-R132H enzyme, NADPH consumption, diaphorase/resazurin fluorescence; Potency, µM (top dose mostly 76.6 µM), for the others: top-dose activity change, negative = inhibition, most hits filed as inhibitors; 390,000 compounds, 0.093% hits; AID 602179; further: potency means the concentration at half of the fitted maximal effect; on the % scale 0 is the no-effect control and ±100 the full control effect; nearly all actives have a fitted effect of over 65% in size
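IDH1-R132H (0.5 ug/mL dispensed) in pH 7.5 Tris buffer was preincubated 30 min with compound, then given a substrate mix of 0.016 mM NADPH and 2 mM alpha-KG for 80 min at room temperature; remaining NADPH was read by diaphorase/resazurin fluorescence.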
Tb PGK inh: T. brucei PGK inhibition | Potency, µM (top dose mostly 57.5 µM), for the others: top-dose activity change, negative = inhibition, usual class: inhibitors | 380,000 compounds, 0.043% hits | P07378 | PGK/GAPDH coupled, Kinase-Glo luminescence, 60 min; further: potency means the concentration at half of the fitted maximal effect; on the % scale 0 is the no-effect control and ±100 the full control effect; nearly all actives have a fitted effect of over 60% in size
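Recombinant glycosomal PGK reaction used 1,3-bisphosphoglycerate generated in-well by GAPDH (100nM final) in 100mM TEA pH 7.6, 5mM MgCl2, 0.01% Tween-20. After 60 minutes at room temperature, ATP was read by Kinase-Glo Plus luminescence end-point.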
GLS inhibitor: blocks human kidney-isoform glutaminase activity. AID 624170. 410,000 compounds, 0.21% hits. GLS enzymatic activity, qHTS titration. Potency, µM (highest dose often 45.5 µM), inactives show top-dose activity change, negative = inhibition, most hits filed as inhibitors. O94925; further: potency means the concentration at half of the fitted maximal effect; on the % scale 0 is the no-effect control and ±100 the full control effect
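Compounds were pin-transferred onto hKGA, after which L-glutamine (1 mM solution) and a detection mix of glutamate oxidase, HRP and Amplex Red were added. Initial and 30 min RT fluorescence reads were collected.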
Pin1 inhibitor: human Pin1 inhibition; Q13526; 390,000 compounds, 0.009% hits; Pin1 FP peptide displacement, HiFluor488, 10 min; Potency, µM (highest dose often 115 µM), for inactives: top-dose activity, negative = inhibition, hits mostly inhibitors; active means well fitted inhibition curve with a large enough effect in the polarisation, with a control signal flat, not every such curve was filed as active; inconclusive means small, poorly fitted or top-dose-only effect, or effect the other way, or a change in a side signal; inactive means no such curve, though single readings can be large or run the other way; the % refers to the polarisation; further: potency means the concentration at half of the fitted maximal effect; on the % scale 0 is the no-effect control and ±100 the full control effect
Target sequence (Q13526 whole entry, looked up): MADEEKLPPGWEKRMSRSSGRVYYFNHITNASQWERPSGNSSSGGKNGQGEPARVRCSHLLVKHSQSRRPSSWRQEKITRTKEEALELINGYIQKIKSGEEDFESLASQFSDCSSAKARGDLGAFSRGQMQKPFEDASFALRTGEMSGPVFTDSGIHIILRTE
IDH1 autofl: autofluorescence interference, mutant IDH1 hit counter-screen | shares compounds with IDH1 R132H inh | Resorufin detection reagent fluorescence interference, cell-free | inhibition of signal, % at 51.2 µM | 750 tested, under 10 active;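 further: 0% = wells with normal resorufin and full inhibition = wells lacking resorufin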
IDH1 WT: selectivity of mutant IDH1 inhibitors: human wild-type IDH1. shares compounds with IDH1 R132H inh. WT IDH1 enzyme, NADPH diaphorase/resazurin fluorescence. Potency, µM (doses to about 115 µM), for the others: at the highest dose activity change, negative = inhibition, actives largely listed as inhibitors. 750 compounds, 9% hits. AID 623995;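 further: potency means the concentration at half of the fitted maximal effect; 0% = full WT IDH1 enzyme control and full inhibition = no enzyme wells; nearly all actives have a fitted effect of over 55% in size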
IDH1 R132H conf: confirmation of human mutant IDH1 inhibitors | shares compounds with IDH1 R132H inh | IDH1 R132H enzyme, NADPH diaphorase/resazurin fluorescence | Potency, µM (doses to about 76.6 µM), without a hit: at the highest dose activity change, negative = inhibition, actives largely listed as inhibitors | 750 compounds, 83% hits | AID 624002; further: potency means the concentration at half of the fitted maximal effect; nearly all actives have a fitted effect of over 50% in size
Numbers without * were called inactive. Rows were chosen to be rich in hits. Some 0.33% of all compounds tested hit in one or more screens of this group. Unless noted, the call rests on the fitted dose curve; in most records, active means well fitted curve in the direction sought with a large enough effect; inconclusive means small, poorly fitted or top-dose-only effect, or another doubt; inactive means no such curve, though single readings can be large; an effect the other way counts as inactive or inconclusive.

How did CCCCOc1cccc(C2c3c(-c4cc(C)ccc4O)n[nH]c3C(=O)N2CCOC)c1 (stereo not given) do in these assays?
IDH1 R132H inh: 32µM*; Tb PGK inh: -10%; GLS inhibitor: 11%; Pin1 inhibitor: -10%; IDH1 autofl: -11; IDH1 WT: 0%; IDH1 R132H conf: 22µM*

How did CCc1cccc(C)c1Nc1c(-c2ccc(F)cc2)nc2sccn12 do in these assays?
IDH1 R132H inh: 40µM*; Tb PGK inh: -8%; GLS inhibitor: 6%; Pin1 inhibitor: -3%; IDH1 autofl: 3; IDH1 WT: 7%; IDH1 R132H conf: 14µM*

Results for OCCN(CCO)c1ccc(C(c2ccccc2Cl)c2ccc(N(CCO)CCO)cc2Cl)c(Cl)c1 ?
IDH1 R132H inh: 18µM*; Tb PGK inh: -9%; GLS inhibitor: -5%; Pin1 inhibitor: -6%; IDH1 autofl: 5; IDH1 WT: 40µM*; IDH1 R132H conf: 13µM*

What do the screens show for `CN1CCN(S(=O)(=O)c2ccc(N3CCN(c4ccc(O)cc4)CC3)c([N+](=O)[O-])c2)CC1`?
IDH1 R132H inh: 21%; Tb PGK inh: -3%; GLS inhibitor: 8.9µM*; Pin1 inhibitor: -6%

How did COc1cc(/C=C/C(=O)O)ccc1O do in these assays?
IDH1 R132H inh: -2%; Tb PGK inh: 8%; GLS inhibitor: 18%; Pin1 inhibitor: 4%

What do the screens show for `C[C@H](CO)N1C[C@H](C)[C@@H](CN(C)CC2CCCCC2)Oc2c(NS(=O)(=O)c3ccccc3)cccc2C1=O`?
IDH1 R132H inh: 1%; Tb PGK inh: 2%; GLS inhibitor: 4%; Pin1 inhibitor: 0%

How did CC(=O)Nc1cccc(-n2cc3c(c2-c2ccccc2Cl)c(=O)n(C)c(=O)n3C)c1 do in these assays?
IDH1 R132H inh: inconclusive; Tb PGK inh: -5%; GLS inhibitor: -2%; Pin1 inhibitor: 5%; IDH1 autofl: 0; IDH1 WT: 0%; IDH1 R132H conf: 40µM*

Results for COc1cccc(C2c3c(ncn(-c4ccc(F)cc4)c3=N)Oc3ccc4ccccc4c32)c1 (stereo not given) ?
Pin1 inhibitor: 8%

What do the screens show for `CCOC(=O)C1CCN(c2c(C(=O)c3ccc(C)cc3)cnc3ccc(F)cc23)CC1`?
IDH1 R132H inh: 4%; Tb PGK inh: -2%; GLS inhibitor: -1%; Pin1 inhibitor: 9%

Results for COc1ccc(C2c3c(-c4ccccc4)n[nH]c3C(=O)N2c2ccc(C(=O)O)cc2)cc1 (stereo not given) ?
IDH1 R132H inh: 52µM*; Tb PGK inh: 8%; GLS inhibitor: 1%; Pin1 inhibitor: 0%; IDH1 autofl: 11; IDH1 WT: inconclusive; IDH1 R132H conf: 45µM*

How did CCOC(=O)c1c(/N=C/c2cccc(C)c2O)sc2c1CCN(C)C2 do in these assays?
IDH1 R132H inh: 9%; Tb PGK inh: inactive; GLS inhibitor: -1%; Pin1 inhibitor: inconclusive

What do the screens show for `Oc1ccc(/C=N/N2CCCCC2)c(O)c1`?
IDH1 R132H inh: 1%; Tb PGK inh: 5%; GLS inhibitor: 6.3µM*; Pin1 inhibitor: 3%
